In the supplement of paper PMC9942566:
± gives the standard deviation of the averaged measurements.

What follows are compounds tested on Serratia marcescens K904 PosmB-luxCDABE reporter (pMQ747) (assay: PosmB-lux reporter fold induction (RLU/OD600 relative to no-compound control), highest over Biolog concentrations; higher = stronger reporter activation). Conditions: ΔrcsB mutant CMS5177; 4 h.
Procedure: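 Serratia marcescens K904 (wild type) or its isogenic ΔrcsB mutant, carrying the Rcs-dependent PosmB-luxCDABE reporter plasmid pMQ747, was grown in LB at OD600 0.1 in Biolog Phenotype MicroArray plates PM11-20 for 4 h at 30-32°C. Each compound is present at 3-4 proprietary concentrations (not stated); per the Fig. S1 legend the value given is the highest fold over those wells. Three independent trials.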
With `c1ccc(-c2nn(-c3ccccc3)[n+](-c3cccc4ccccc34)n2)cc1` [tetrazolium violet] (Biolog plate: PM20, well positions: B9-12) the “PosmB-lux reporter fold induction” value was 0.262 ± 0.11.
`Cc1ncc([N+](=O)[O-])n1CC(O)CCl` (stereo not given) [ornidazole] (Biolog plate: PM20, well positions: C9-12) was tested, and the “PosmB-lux reporter fold induction” value was 1.59 ± 0.49.
`CCS(=O)(=O)CCn1c([N+](=O)[O-])cnc1C` [tinidazole] (Biolog plate: PM18, well positions: F5-8) was tested, and the “PosmB-lux reporter fold induction” value was 1 ± 0.3.
In the case of `Nc1ccc(S(=O)(=O)Nc2ccc(Cl)nn2)cc1` [sulfachloro-pyridazine] (Biolog plate: PM17, well positions: C5-8), the “PosmB-lux reporter fold induction” value is reported as 1.63 ± 0.15.
For `CSCCC(N)C(=O)NO` (racemic) [DL-methionine hydroxamate] (Biolog plate: PM17, well positions: F5-8), the “PosmB-lux reporter fold induction” value was 5.25 ± 1.3.
In the case of `O=C1C=C(O)C(=O)c2ccccc21` [lawsone] (Biolog plate: PM19, well positions: E9-12), the “PosmB-lux reporter fold induction” value is reported as 1.14 ± 0.35.
`O=C(O)c1ccccc1S` [Thiosalicylic acid] (Biolog plate: PM17, well positions: A9-12) was tested, and the “PosmB-lux reporter fold induction” value was 0.982 ± 0.15.
For `Cc1cc(N)c2ccccc2[n+]1CCCCCCCCCC[n+]1c(C)cc(N)c2ccccc21` [Dequalinium chloride] (Biolog plate: PM13, well positions: A5-8), the “PosmB-lux reporter fold induction” value was 1.05 ± 0.21.
For `CC1(C)S[C@@H]2[C@H](NC(=O)[C@H](N)c3ccccc3)C(=O)N2[C@H]1C(=O)O` [Ampicillin] (Biolog plate: PM13, well positions: A2-4), the “PosmB-lux reporter fold induction” value was 1.06 ± 0.25.
With `CN(C)C(=O)/N=N/C(=O)N(C)C` [diamide] (Biolog plate: PM16, well positions: D5-8) the “PosmB-lux reporter fold induction” value was 2.26 ± 0.64.
For `COc1ccc(CO)cc1OC` [3,4-Dimethoxy-benzyl alcohol] (Biolog plate: PM15, well positions: F1-4), the “PosmB-lux reporter fold induction” value was 1.65 ± 0.64.
For `C[n+]1c2cc(N)ccc2cc2ccc(N)cc21.Nc1ccc2cc3ccc(N)cc3nc2c1` [Acriflavine] (Biolog plate: PM14, well positions: A2-4), the “PosmB-lux reporter fold induction” value was 2.05 ± 0.23.
In the case of `CCCCCCCCCCCC[N+](C)(C)CCCS(=O)(=O)[O-]` [lauryl sulfobetaine] (Biolog plate: PM19, well positions: G1-4), the “PosmB-lux reporter fold induction” value is reported as 1.4 ± 0.45.
For `CCOc1ccc2ccccc2c1C(=O)N[C@@H]1C(=O)N2[C@@H]1SC(C)(C)[C@@H]2C(=O)O` [Nafcillin] (Biolog plate: PM11, well positions: D9-12), the “PosmB-lux reporter fold induction” value was 1.05 ± 0.14.
For `[Na+].[O]=[V](=[O])[O-]` [Sodium metavanadate] (Biolog plate: PM14, well positions: F9-12), the “PosmB-lux reporter fold induction” value was 1.84 ± 1.
For `NC[C@@H]1O[C@H](O[C@H]2[C@@H](O)[C@H](O[C@@H]3[C@@H](O)[C@H](N)C[C@H](N)[C@H]3O[C@H]3O[C@H](CN)[C@@H](O)[C@H](O)[C@H]3N)O[C@@H]2CO)[C@H](N)[C@@H](O)[C@@H]1O` [Neomycin] (Biolog plate: PM11, well positions: F9-12), the “PosmB-lux reporter fold induction” value was 1.31 ± 0.23.
In the case of `NO` [hydroxylamine] (Biolog plate: PM19, well positions: G9-12), the “PosmB-lux reporter fold induction” value is reported as 1.39 ± 0.47.
With `O=C(N[C@H](CO)[C@H](O)c1ccc([N+](=O)[O-])cc1)C(Cl)Cl` [Chloramphenicol] (Biolog plate: PM11, well positions: F1-4) the “PosmB-lux reporter fold induction” value was 1.56 ± 0.59.
`Cn1nnnc1SCC1=C(C(=O)O)N2C(=O)[C@@H](NC(=O)[C@H](OC=O)c3ccccc3)[C@H]2SC1` [cefamandole nafate] (Biolog plate: PM17, well positions: G5-8) was tested, and the “PosmB-lux reporter fold induction” value was 1.52 ± 0.36.
With `CC1=CC(=O)c2ccccc2C1=O` [Menadione] (Biolog plate: PM15, well positions: G9-12) the “PosmB-lux reporter fold induction” value was 0.917 ± 0.14.
`Nc1c2ccccc2nc2ccccc12` [9-Aminoacridine] (Biolog plate: PM14, well positions: B1-4) was tested, and the “PosmB-lux reporter fold induction” value was 1.19 ± 0.19.
In the case of `O=[Si](O)O` [sodium metasilicate] (Biolog plate: PM18, well positions: E1-4), the “PosmB-lux reporter fold induction” value is reported as 0.928 ± 0.32.
With `CC1(C)S[C@@H]2[C@H](NC(=O)COc3ccccc3)C(=O)N2[C@H]1C(=O)O.CN(C)[C@@H]1C(O)=C(C(=O)NCN2CCN(CCO)CC2)C(=O)[C@@]2(O)C(O)=C3C(=O)c4c(O)cccc4[C@@](C)(O)[C@H]3C[C@@H]12` [Penimepicycline] (Biolog plate: PM12, well positions: B5-8) the “PosmB-lux reporter fold induction” value was 1.27 ± 0.3.
In the case of `CC1(C)S[C@@H]2[C@H](NC(=O)Cc3ccccc3)C(=O)N2[C@H]1C(=O)O` [Penicillin G] (Biolog plate: PM12, well positions: A2-4), the “PosmB-lux reporter fold induction” value is reported as 1.02 ± 0.19.
`CC1COc2c(N3CCN(C)CC3)c(F)cc3c(=O)c(C(=O)O)cn1c23` (stereo not given) [Ofloxacin] (Biolog plate: PM11, well positions: H9-12) was tested, and the “PosmB-lux reporter fold induction” value was 1.96 ± 0.47.
`O=C(O)/C=C/c1ccccc1` [cinnamic acid] (Biolog plate: PM19, well positions: C9-12) was tested, and the “PosmB-lux reporter fold induction” value was 1.17 ± 0.32.
For `O=C(O)CN(CCN(CC(=O)O)CC(=O)O)CC(=O)O` (Biolog plate: PM15, well positions: B5-8), the “PosmB-lux reporter fold induction” value was 1.22 ± 0.17.
For `CC(C)c1nc2nc(N)nc(N)c2nc1C(C)C` [2,4-Diamino-6,7-diisopropyl-pteridine] (Biolog plate: PM12, well positions: E1-4), the “PosmB-lux reporter fold induction” value was 2.91 ± 0.33.
`CCN(CC)CC(=O)Nc1c(C)cccc1C` [lidocaine] (Biolog plate: PM18, well positions: D9-12) was tested, and the “PosmB-lux reporter fold induction” value was 0.721 ± 0.15.
`CC[C@H]1OC(=O)[C@H](C)[C@@H](O[C@H]2C[C@@](C)(OC)[C@@H](O)[C@H](C)O2)[C@H](C)[C@@H](O[C@@H]2O[C@H](C)C[C@H](N(C)C)[C@H]2O)[C@](C)(O)C[C@@H](C)C(=O)[C@H](C)[C@@H](O)[C@]1(C)O` [Erythromycin] (Biolog plate: PM11, well positions: F5-8) was tested, and the “PosmB-lux reporter fold induction” value was 1.46 ± 0.041.
`Cc1ccc2c(Cl)cc(Cl)c(O)c2n1` [5,7-Dichloro-8-hydroxy-quinaldine] (Biolog plate: PM15, well positions: B9-12) was tested, and the “PosmB-lux reporter fold induction” value was 1.27 ± 0.13.
For `Cc1ccccc1C(OCCN(C)C)c1ccccc1` (stereo not given) [orphenadrine] (Biolog plate: PM20, well positions: B1-4), the “PosmB-lux reporter fold induction” value was 1.4 ± 0.12.
`O=C(O)CN(CCOCCOCCN(CC(=O)O)CC(=O)O)CC(=O)O` (Biolog plate: PM14, well positions: H1-4) was tested, and the “PosmB-lux reporter fold induction” value was 1.53 ± 0.51.
With `NC(=O)N/N=C/c1ccc([N+](=O)[O-])o1` [5-Nitro-2-furaldehyde semicarbazone] (Biolog plate: PM15, well positions: E5-8) the “PosmB-lux reporter fold induction” value was 3.61 ± 0.9.
In the case of `O=C([O-])c1ccccc1O.[Na+]` [sodium salicylate (NSAID)] (Biolog plate: PM17, well positions: B1-4), the “PosmB-lux reporter fold induction” value is reported as 2.06 ± 0.94.
`N=C(NCCCCCCNC(=N)NC(=N)Nc1ccc(Cl)cc1)NC(=N)Nc1ccc(Cl)cc1` [chlorhexidine] (Biolog plate: PM19, well positions: C1-4) was tested, and the “PosmB-lux reporter fold induction” value was 1.19 ± 0.57.
For `CCCCCCCCCCCC[N+](C)(C)C` [Dodecyltrimethyl ammonium bromide] (Biolog plate: PM12, well positions: H9-12), the “PosmB-lux reporter fold induction” value was 1.97 ± 0.62.
With `NC[C@H]1O[C@H](O[C@H]2[C@H](O)[C@@H](O[C@H]3O[C@H](CO)[C@@H](O)[C@H](N)[C@H]3O)[C@H](N)C[C@@H]2N)[C@H](N)C[C@@H]1O` [Tobramycin] (Biolog plate: PM12, well positions: F1-4) the “PosmB-lux reporter fold induction” value was 1.52 ± 0.67.
In the case of `CN(C)[C@@H]1C(O)=C(C(N)=O)C(=O)[C@@]2(O)C(O)=C3C(=O)c4c(O)ccc(Cl)c4[C@@](C)(O)[C@H]3C[C@@H]12` [Chlortetracycline] (Biolog plate: PM11, well positions: A5-8), the “PosmB-lux reporter fold induction” value is reported as 1.3 ± 0.26.
In the case of `Oc1c(Cl)cc(Cl)c(Cl)c1Cc1c(O)c(Cl)cc(Cl)c1Cl` [hexa-chlorophene] (Biolog plate: PM20, well positions: E9-12), the “PosmB-lux reporter fold induction” value is reported as 0.997 ± 0.31.
